Compounds without any hit were thinned out: in the full panel of roughly 79,000, 15% have a hit. Values without a mark were called inactive. The source made the active and inactive calls. No stated cut-off is given here; in the data, active means growth inhibition above about 70%; inactive means the rest.

Assay [1] can be described thus: NCI Yeast Anticancer Drug Screen. Data for the rad50 strain (AID 155).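 Further: 0% = growth of vehicle-only cultures of the same strain.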 The settings on record: S. cerevisiae rad50 strain growth inhibition, stronger effect = higher value. Put shortly:
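Relative growth inhibition (compound vs vehicle) was measured in yeast with a defined repair-gene alteration.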

The nature of assay [2]: NCI Yeast Anticancer Drug Screen. Data for the mec2-1 strain (AID 157). The conditions noted are these: S. cerevisiae mec2-1 strain, stronger effect = higher value. Put shortly: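 Vehicle-treated cultures served as reference for growth inhibition of compound-exposed mec2-1 yeast.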
The nature of assay [3]: NCI Yeast Anticancer Drug Screen. Data for the sgs1 mgt1 strain (AID 161).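 Further: 0% = growth of cultures given vehicle only.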 The settings on record: S. cerevisiae sgs1 mgt1 strain, stronger effect = higher value. In a few lines: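 Genetically altered yeast, compound exposure, growth inhibition relative to vehicle.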
A short description of assay [4]: NCI Yeast Anticancer Drug Screen. Data for the cln2 rad14 strain (AID 165).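 Further: 0% = growth equal to vehicle treated cultures.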 The conditions noted are these: S. cerevisiae cln2 rad14 strain, stronger effect = higher value. Put shortly:
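Each compound was tested on cln2 rad14 yeast. Inhibition of growth was calculated against vehicle-exposed controls.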

Assay [5] in a line: NCI Yeast Anticancer Drug Screen. Data for the bub3 strain (AID 167). The conditions noted are these: S. cerevisiae bub3 mutant strain, stronger effect = higher value. In a few lines: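 Screening used yeast with an engineered genetic alteration affecting cell cycle control. Compound-exposed cultures were compared with vehicle cultures, and reduced growth was taken as inhibition.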
The nature of assay [6]: NCI Yeast Anticancer Drug Screen. Data for the mlh1 rad18 strain (AID 175). The settings on record: S. cerevisiae mlh1 rad18 strain growth inhibition, stronger effect = higher value. In a few lines:
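Vehicle-treated cultures served as the reference for growth inhibition in a yeast strain carrying DNA damage repair alterations exposed to each compound.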

Where [7] appears, read: at 5.0 µM (retest, dose inferred, filed as 0.5).
Where [8] appears, read: at 50.0 µM (retest, dose inferred, filed as 5.0).

As for `CS(=O)(=O)Nc1ccc(Nc2c3ccccc3nc3ccccc23)cc1`, the growth inhibition in assay [1] (setting [7]) is 13%; in assay [1] (setting [8]), 25%; in assay [1] (at 50.0 µM), 91.8% (active); in assay [2] (setting [7]) it was -7%; in assay [2] (setting [8]), -11%; in assay [2] (at 50.0 µM), 25.6%. Further, the growth inhibition was 6% in assay [3] (setting [7]); 20% in assay [3] (setting [8]); 14.3% in assay [3] (at 50.0 µM); -14% in assay [4] (setting [7]); -3% in assay [4] (setting [8]); 18.9% in assay [4] (at 50.0 µM). In addition, the growth inhibition in assay [5] (setting [7]) is 10%; in assay [5] (setting [8]), -2%; in assay [5] (at 50.0 µM) it was 37.9%; in assay [6] (setting [7]), 1%; in assay [6] (setting [8]) it was 13%; in assay [6] (at 50.0 µM) it was 35.1%.

Turning to `CC(C)CCCC(C)C1CCC2C3CC=C4OC(=O)CCC4(C)C3CCC12C` (stereo not drawn), the growth inhibition is -11% in assay [1] (setting [7]); 88% (active) in assay [1] (setting [8]); 83.4% (active) in assay [1] (at 50.0 µM); -2% in assay [2] (setting [7]); 85% (active) in assay [2] (setting [8]); 91.8% (active) in assay [2] (at 50.0 µM). The growth inhibition in assay [3] (setting [7]) was -35%; in assay [3] (setting [8]), 93% (active); in assay [3] (at 50.0 µM), 76.2% (active); in assay [4] (setting [7]), -2%; in assay [4] (setting [8]), 93% (active); in assay [4] (at 50.0 µM), 85.2% (active). Besides, the growth inhibition in assay [5] (setting [7]) was -1%; in assay [5] (setting [8]) it was 91% (active); in assay [5] (at 50.0 µM), 86.3% (active); in assay [6] (setting [7]) it was -1%; in assay [6] (setting [8]), 94% (active); in assay [6] (at 50.0 µM), 90.6% (active).

`C=CCOc1ccccc1C(OCC)OCC`: the growth inhibition in assay [1] (setting [7]) is 8%; in assay [1] (setting [8]), 74% (active); in assay [1] (at 50.0 µM), 46.5%; in assay [2] (setting [7]) it was 7%; in assay [2] (setting [8]) it was 35%; in assay [2] (at 50.0 µM) it was 23.3%. The growth inhibition in assay [3] (setting [7]) is 8%; in assay [3] (setting [8]), 76% (active); in assay [3] (at 50.0 µM), 52.6%; in assay [4] (setting [7]) it was 11%; in assay [4] (setting [8]), 32%; in assay [4] (at 50.0 µM), 7.75%. The growth inhibition in assay [5] (setting [7]) was 7%; in assay [5] (setting [8]) it was 81% (active); in assay [5] (at 50.0 µM) it was 30.2%; in assay [6] (setting [7]), 0%; in assay [6] (setting [8]), 87% (active); in assay [6] (at 50.0 µM), 43.8%.

Consider `CCCCN(CCO)CC(O)Cn1cnc2c(N)ncnc21` (stereo not drawn) (tested in a mixture with another compound), for which the growth inhibition in assay [1] (setting [7]) is -12%; in assay [1] (setting [8]), -5%; in assay [1] (at 50.0 µM), 21.9%; in assay [2] (setting [7]), -12%; in assay [2] (setting [8]) it was -8%; in assay [2] (at 50.0 µM), -5.45%. Further, the growth inhibition in assay [3] (setting [7]) is -18%; in assay [3] (setting [8]), 0%; in assay [3] (at 50.0 µM), -3.9%; in assay [4] (setting [7]) it was -18%; in assay [4] (setting [8]), -7%; in assay [4] (at 50.0 µM), 18.7%. For the same compound, the growth inhibition in assay [5] (setting [7]) was 1%; in assay [5] (setting [8]), -8%; in assay [5] (at 50.0 µM) it was 3.2%; in assay [6] (setting [7]), 3%; in assay [6] (setting [8]), -4%; in assay [6] (at 50.0 µM), 25.9%.

Take `COc1cc(C/C(=C/c2ccc(OC)c3occc23)[N+](=O)[O-])cc(OC)c1OC`: the growth inhibition in assay [1] (setting [7]) is 18%; in assay [1] (setting [8]), 100% (active); in assay [1] (at 50.0 µM), 70.6% (active); in assay [2] (setting [7]), 29%; in assay [2] (setting [8]), 100% (active); in assay [2] (at 50.0 µM) it was 82.8% (active). Also, the growth inhibition in assay [3] (setting [7]) was 31%; in assay [3] (setting [8]) it was 99% (active); in assay [3] (at 50.0 µM), 82.9% (active); in assay [4] (setting [7]), 4%; in assay [4] (setting [8]), 99% (active); in assay [4] (at 50.0 µM), 64.8%. Besides, the growth inhibition in assay [5] (setting [7]) is 12%; in assay [5] (setting [8]), 97% (active); in assay [5] (at 50.0 µM), 60.7%; in assay [6] (setting [7]), 23%; in assay [6] (setting [8]), 100% (active); in assay [6] (at 50.0 µM), 87.2% (active).

As for `CCCCCCCCCCCCC1N=C(N)N2CCCC2=C1C(=O)OC` (stereo not drawn), the growth inhibition in assay [1] (setting [7]) was 82% (active); in assay [1] (setting [8]), 99% (active); in assay [1] (at 50.0 µM), 89.2% (active); in assay [2] (setting [7]) it was 99% (active); in assay [2] (setting [8]), 99% (active); in assay [2] (at 50.0 µM), 91.5% (active). Moreover, the growth inhibition is 69% in assay [3] (setting [7]); 99% (active) in assay [3] (setting [8]); 87.4% (active) in assay [3] (at 50.0 µM); 100% (active) in assay [4] (setting [7]); 99% (active) in assay [4] (setting [8]); 90.5% (active) in assay [4] (at 50.0 µM). For the same compound, the growth inhibition is 99% (active) in assay [5] (setting [7]); 99% (active) in assay [5] (setting [8]); 90.4% (active) in assay [5] (at 50.0 µM); 99% (active) in assay [6] (setting [7]); 99% (active) in assay [6] (setting [8]); 84.7% (active) in assay [6] (at 50.0 µM).
